Measurements taken from PubChem BioAssay (NCI).
This is part of a sample that, as a whole, favours compounds with a hit. Of some 83,000 tested, about 20% had one in any assay.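 Results are percent growth after 48 hours of single-concentration exposure. 100 means growth as in untreated cells, lower positive values show inhibition; negative values down to -100 show cell death.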 Values without a mark were called inactive. The source made the active and inactive calls. Rule for the calls: active = growth percent below 10; inactive = the rest.

These molecules were tested on MDA-MB-468 breast (assay: NCI-60 one-dose screen, 48 h (100 = growth as untreated, 0 = no growth, -100 = all killed)). Conditions: 10 µM unless noted.
For O=[N+]([O-])c1ccc(CO)cc1, the growth was 0.448% (active). COc1ccc(C2Nc3nc(OC)n(C)c(=O)c3N=C3c4ccccc4C(=O)C32)cc1 (stereo not given) showed a growth of 104%. In the case of CN1CCC(COc2cnc(-c3cccc(Cn4nc(-c5cccc(C#N)c5)ccc4=O)c3)nc2)CC1, the growth is reported as 87.4%. With CC(=O)O[C@H]1CC[C@]2(C)[C@H]3CC=C4[C@@H]5CC(C)(C)CC[C@]5(C(=O)NCCNCCNCCN)CC[C@@]4(C)[C@]3(C)CC[C@H]2C1(C)C the growth was -14.5% (active). With COc1cc2ncnc(-n3ncc4cc(NC(=O)Nc5ccc(Cl)c(C)c5)ccc43)c2cc1OC the growth was 93.6%. With COc1cc(NCCCN(CC(C)C)CC(C)C)c2ncccc2c1 the growth was -27.1% (active). In the case of C/C(CC1(O)C(=O)Nc2ccccc21)=N\O (stereo not given), the growth is reported as 92%. Molecule Cc1cccc(N2CCC(=O)NC2=S)c1 has a growth of 100%. For CCN1CCN(c2ccc(Nc3cc(-c4cccnc4Nc4c(Cl)c(OC)cc(OC)c4Cl)ncn3)cc2)CC1, the growth was 89.6%. In the case of CN1CCN(Cc2ccc(NC(=O)c3[nH]ncc3Nc3ncnc4[nH]ccc34)cc2)CC1, the growth is reported as -51.8% (active). Molecule Cc1ccc(C)c(-n2c(-c3ccc(Br)cc3)csc2=NC(=O)c2ccccc2F)c1 has a growth of 55.4%. For Cc1c(Cl)c(C)c(Cc2c(C)c(Cl)c(C)c(Cl)c2O)c(O)c1Cl, the growth was -8.25% (active). Work on COc1ccccc1N1CCN(C2=CC(=O)C(C)=C(C)C2=O)CC1 yielded a growth of 85.8%. For CC(C)COCC(CN(Cc1ccccc1)c1ccccc1)N1CCCC1 (stereo not given), the growth was 32.7%. Molecule COc1cc(C2CC(c3ccc(Cl)cc3)=NN2C=O)ccc1OS(=O)(=O)c1ccc(C)cc1 (stereo not given) has a growth of 60.6%. In the case of Cc1cc(Nc2c3ccccc3nc3ccccc23)ccc1NS(C)(=O)=O, the growth is reported as 23.6%. For NS(=O)(=O)c1ccc(Cn2c(SCC(=O)N/N=C/c3ccccc3O)nc3ccccc3c2=O)cc1, the growth was 52%. With O=C(Nc1nc(-c2ccccc2)cs1)c1cc(-c2ccc(Br)cc2)nc2ccccc12 the growth was 35.2%. With CN(C)CCOc1ccc(-c2nc3sccn3c2-c2ccnc(S(C)(=O)=O)n2)cc1 the growth was 98.8%. Molecule CCCCOc1ccc(S(=O)(=O)N2CCN(c3nc(C)cc(N4CCOCC4)n3)CC2)cc1 has a growth of 34.8%. O=C1CCc2c(sc3[nH]c(=S)n(Cc4ccccc4)c(=O)c23)C1 was tested, and the growth was -3.67% (active). N#CC(C#N)N=Nc1cc(Cl)ccc1Cl was tested, and the growth was 120%. CCN1C(=O)N(CC)C2Nn3c(s/c(=C\c4ccc(Cl)cc4Cl)c3=O)=NC21 (stereo not given) showed a growth of 32.1%. In the case of Nc1nc(N)c(N)c(Nc2ccc(CCO)cc2)n1, the growth is reported as 92.8%. Molecule COc1ccccc1/C(C)=N/NC(=O)CSc1nc2ccccc2c(=O)n1Cc1ccc(S(N)(=O)=O)cc1 has a growth of 98.8%. COc1ccc(-c2nc(-c3nc4ccc(OC)cc4[nH]3)c3ccccn23)cc1 was tested, and the growth was 72.2%. In the case of CCN1CCN(c2nc(C)cc(N(CCCNc3ccnc4cc(Cl)ccc34)Cc3ccco3)n2)CC1, the growth is reported as 84.2%. For Cc1ccc2oc(=O)cc(C3C(C#N)=C(N)Oc4c3ccc3ccccc43)c2c1 (stereo not given), the growth was 63.8%. Molecule CCCCCCCCCCCCCCCCCC(=O)OCCCCCCCCCCCCC has a growth of 117%. For NC1(CO)COC(c2ccccc2)OC1 (stereo not given), the growth was 99.7%. CCNC(=S)NNC(=O)c1cc2ccc1CCc1ccc(cc1)CC2 showed a growth of 106%. COc1cc(CCC[P+](c2ccccc2)(c2ccccc2)c2ccccc2)c(OC)c(OC)c1OC was tested, and the growth was 30.3%. With CC(=O)Oc1ccccc1C(=O)N=C1[Se]CCN1C(=O)c1ccccc1OC(C)=O the growth was -25.6% (active). For COc1cc(C2=NN(c3ccccc3)C(c3cccc(Nc4ccnc5cc(C(F)(F)F)ccc45)c3)C2)cc(OC)c1OC (stereo not given), the growth was 92.2%. O=C1c2cccnc2C(=O)c2c1c(C(=O)OCCN1CCOCC1)c1ccccn21 was tested, and the growth was -2.61% (active). O=C1C=CC(=O)N1CO gave a growth of 117%. c1ccc2[nH]c(-c3ccc(-c4nccc5c4[nH]c4ccccc45)cc3)nc2c1 showed a growth of 44.8%. CCCCCCCCCCCCNC(=O)N[C@H](C(=O)N[C@H]1/C=C/CCNC(=O)/C=C/[C@H](C)NC1=O)C(C)C was tested, and the growth was -66.6% (active). O=c1[nH]c(=S)c2c(n1CCCO)CCC2 showed a growth of 106%. Work on C=Cc1cnc(Nc2ccc(OC)cc2)nc1NCCCNC(=O)C1CCC1 yielded a growth of 46.4%.
